Data on two compounds can be found in PubChem BioAssay AID1159580 (chemical genetic matrix, 2015).

A short description of this test: chemical genetic growth profiling, strain panel (AID 1159580).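 Also: tested at 20 µM; growth read once vehicle control cultures reached saturation at 30 °C; 1 = growth at the plate median or of vehicle wells; lower values mean less growth of the strain.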 The following applies: S. cerevisiae deletion strains, growth OD.
[1] abbreviates: locus YAL013W, strain DEP1, stronger effect = lower value.
The mark [2] stands for this setting: locus YAL040C, strain CLN3, stronger effect = lower value.
Where [3] appears, read: locus YCL061C, strain MRC1 (second series), stronger effect = lower value.
[4] abbreviates: locus YDR363W, strain ESC2, stronger effect = lower value.
The mark [5] stands for this setting: locus YER002W, strain NOP16, stronger effect = lower value.
Where [6] appears, read: locus YGR078C, strain PAC10, stronger effect = lower value.
The mark [7] stands for this setting: locus YGR229C, strain SMI1, stronger effect = lower value.
Setting [8] is: locus YJR075W, strain HOC1, stronger effect = lower value.
The mark [9] stands for this setting: locus YMR263W, strain SAP30, stronger effect = lower value.
[10] abbreviates: locus YNL153C, strain GIM3, stronger effect = lower value.
Where [11] appears, read: locus YNL175C, strain NOP13, stronger effect = lower value.
Where [12] appears, read: locus YNL197C, strain WHI3, stronger effect = lower value.
The mark [13] stands for this setting: locus YNL224C, strain SQS1, stronger effect = lower value.
The mark [14] stands for this setting: locus YNL322C, strain KRE1, stronger effect = lower value.
The mark [15] stands for this setting: locus YOR083W, strain WHI5 (second series), stronger effect = lower value.
The mark [16] stands for this setting: locus YPL055C, strain LGE1, stronger effect = lower value.

“And” between values parts separate entries of the source, which are not always exact repeats. Equal values may be shown once. Out of some 5,500 compounds screened, about 2,000 (36%) were called active. About 18% were inconclusive and are not listed. Rule as the data show it: active = normalized growth mostly below about 0.91 (no sharp cut-off); inconclusive = no clear call, values can overlap the other calls; inactive = mostly above about 0.92. This is one part of the list. A structure can be active in one record and inactive in another.

`CC(N)(Cc1ccc(O)c(O)c1)C(=O)O` (centres undefined): the normalized growth under setting [1] was 0.956 (inactive); the normalized growth under setting [2] was 0.961 (inactive) and 1 (inactive); the normalized growth under setting [3] was 0.914 (active) and 0.963 (inactive); the normalized growth under setting [4] was 1.02 (inactive) and 1.01 (inactive); the normalized growth under setting [5] is 1.01 (inactive); the normalized growth under setting [6] is 1.01 (inactive) and 0.992 (inactive). Besides, the normalized growth under setting [7] is 0.862 (inactive); the normalized growth under setting [8] is 0.984 (inactive) and 0.975 (inactive); the normalized growth under setting [9] is 1.01 (inactive); the normalized growth under setting [10] is 0.971 (inactive); the normalized growth under setting [11] was 1.01 (inactive) and 1 (inactive); the normalized growth under setting [12] is 1.01 (inactive). For the same compound, the normalized growth is 1.01 (inactive) under setting [13]; 1.02 (inactive) and 1.01 (inactive) under setting [14]; 1.01 (inactive) and 0.993 (inactive) under setting [15]; 0.943 (inactive) under setting [16].
With `CC(N)(Cc1ccc(O)cc1)C(=O)O` (centres undefined), the normalized growth under setting [1] was 1.03 (inactive); the normalized growth under setting [2] was 0.969 (inactive) and 1.01 (inactive); the normalized growth under setting [3] was 0.991 (inactive) and 1.01 (inactive); the normalized growth (locus YDR150W, strain NUM1, stronger effect = lower value) was 1 (inactive); the normalized growth under setting [4] was 1 (inactive) and 1.03 (inactive); the normalized growth under setting [5] was 0.984 (inactive) and 1 (inactive). The normalized growth by setting is: under setting [6], 1.02 (inactive); under setting [7], 1.03 (inactive); under setting [8], 1.02 (inactive); under setting [9], 1.01 (inactive); (locus YNL128W, strain TEP1, stronger effect = lower value) 0.984 (inactive); under setting [10], 0.998 (inactive) and 1.02 (inactive). In addition, the normalized growth reads like this: under setting [11], 0.97 (inactive) and 1.01 (inactive); under setting [12], 0.975 (inactive) and 0.984 (inactive); under setting [13], 1.01 (inactive) and 1 (inactive); under setting [14], 1.03 (inactive); under setting [15], 0.974 (inactive) and 1 (inactive); under setting [16], 1.01 (inactive) and 1.02 (inactive).
